# Results taken from PMC11062922 (Nature Chemical Biology, 2023).
# Where two headings read alike, the source gives them in different places.
# Assays:
# Parameters in all cases: species or system human, MV4-11 + K-562 + COLO205 + SK-N-BE2 + OVCAR-8
# [1] = system: ADRBK1; details: read-out: apparent Kd, compound concentrations: 100 nM and 1000 nM (sheet 'Samples'), n = 1
# [2] = system: AKT1; details: read-out: apparent Kd; compound concentrations: 100 nM and 1000 nM (sheet 'Samples'), CATDS: 5.9095519599072298E-2; n = 1
# [3] = system: AKT2; details: read-out: apparent Kd, n = 1
# [4] = system: AKT3; details: read-out: apparent Kd; compound concentrations: 100 nM and 1000 nM (sheet 'Samples'), CATDS: 5.2731999581220101E-2; n = 1
# [5] = system: CDK17; details: read-out: apparent Kd; compound concentrations: 100 nM and 1000 nM (sheet 'Samples'), CATDS: 5.5041868266542698E-2; n = 1
# [6] = system: CDK6; details: read-out: apparent Kd, compound concentrations: 100 nM and 1000 nM (sheet 'Samples'), n = 1
# [7] = system: CDKL5; details: read-out: apparent Kd; compound concentrations: 100 nM and 1000 nM (sheet 'Samples'), CATDS: 5.3023462381207802E-2; n = 1
# [8] = system: CSNK1A1; details: read-out: apparent Kd; compound concentrations: 100 nM and 1000 nM (sheet 'Samples'), CATDS: 5.2392632468863803E-2; n = 1
# [9] = system: MAP2K1; details: read-out: apparent Kd; compound concentrations: 100 nM and 1000 nM (sheet 'Samples'), CATDS: 5.50231746712945E-2; n = 1
# [10] = system: MAP2K2; details: read-out: apparent Kd, compound concentrations: 100 nM and 1000 nM (sheet 'Samples'), n = 1
# [11] = system: MET; details: read-out: apparent Kd; compound concentrations: 100 nM and 1000 nM (sheet 'Samples'), CATDS: 5.0838558886591501E-2; n = 1
# [12] = system: NNT; details: read-out: apparent Kd; compound concentrations: 100 nM and 1000 nM (sheet 'Samples'), CATDS: 6.8732534109556695E-2; n = 1
# [13] = system: NQO1; details: read-out: apparent Kd, compound concentrations: 100 nM and 1000 nM (sheet 'Samples'), n = 1
# [14] = system: PIP4K2C; details: read-out: apparent Kd; compound concentrations: 100 nM and 1000 nM (sheet 'Samples'), CATDS: 5.5359350052651503E-2; n = 1
# [15] = system: PRKAG2; details: read-out: apparent Kd; compound concentrations: 100 nM and 1000 nM (sheet 'Samples'), CATDS: 6.3549748711714801E-2; n = 1
# [16] = system: RAB6A;RAB6B; details: read-out: apparent Kd; compound concentrations: 100 nM and 1000 nM (sheet 'Samples'), CATDS: 6.9234988104968295E-2; n = 1
# [17] = system: VDAC3; details: read-out: apparent Kd; compound concentrations: 100 nM and 1000 nM (sheet 'Samples'), CATDS: 6.3375606463047907E-2; n = 1
# [18] = system: EGFR; details: read-out: apparent Kd; compound concentrations: 100 nM and 1000 nM (sheet 'Samples'), CATDS: 0.20286097232099201; n = 1
# [19] = system: PYGL; details: read-out: apparent Kd; compound concentrations: 100 nM and 1000 nM (sheet 'Samples'), CATDS: 0.12425140919606401; n = 1
# [20] = system: RIPK2; details: read-out: apparent Kd; compound concentrations: 100 nM and 1000 nM (sheet 'Samples'), CATDS: 0.17953871866569099; n = 1
# [21] = system: CDC42BPA; details: read-out: apparent Kd; compound concentrations:100 nM and 1000 nM (sheet 'Samples'); n = 1
# [22] = system: CDC42BPG; details: read-out: apparent Kd; compound concentrations:100 nM and 1000 nM (sheet 'Samples'); n = 1
# [23] = system: CIT; details: read-out: apparent Kd; compound concentrations:100 nM and 1000 nM (sheet 'Samples'); n = 1
# [24] = system: GSK3A; details: read-out: apparent Kd; compound concentrations:100 nM and 1000 nM (sheet 'Samples'); n = 1
# [25] = system: GSK3B; details: read-out: apparent Kd; compound concentrations:100 nM and 1000 nM (sheet 'Samples'); n = 1
# [26] = system: LATS1; details: read-out: apparent Kd; compound concentrations:100 nM and 1000 nM (sheet 'Samples'); n = 1
# [27] = system: MAPKAPK2; details: read-out: apparent Kd; compound concentrations:100 nM and 1000 nM (sheet 'Samples'); n = 1
# [28] = system: MARK2; details: read-out: apparent Kd; compound concentrations:100 nM and 1000 nM (sheet 'Samples'); n = 1
# [29] = system: MARK3; details: read-out: apparent Kd; compound concentrations:100 nM and 1000 nM (sheet 'Samples'); n = 1
# [30] = system: MARK4; details: read-out: apparent Kd; compound concentrations:100 nM and 1000 nM (sheet 'Samples'); n = 1
# [31] = system: PAK4; details: read-out: apparent Kd; compound concentrations:100 nM and 1000 nM (sheet 'Samples'); n = 1
# [32] = system: PAK6; details: read-out: apparent Kd; compound concentrations:100 nM and 1000 nM (sheet 'Samples'); n = 1
# [33] = system: PKN1; details: read-out: apparent Kd; compound concentrations:100 nM and 1000 nM (sheet 'Samples'); n = 1
# [34] = system: PKN3; details: read-out: apparent Kd; compound concentrations:100 nM and 1000 nM (sheet 'Samples'); n = 1
# [35] = system: PRKACA; details: read-out: apparent Kd; compound concentrations:100 nM and 1000 nM (sheet 'Samples'); n = 1
# [36] = system: PRKACB; details: read-out: apparent Kd; compound concentrations:100 nM and 1000 nM (sheet 'Samples'); n = 1
# [37] = system: PRKCD; details: read-out: apparent Kd; compound concentrations:100 nM and 1000 nM (sheet 'Samples'); n = 1
# [38] = system: PRKCI; details: read-out: apparent Kd; compound concentrations:100 nM and 1000 nM (sheet 'Samples'); n = 1
# [39] = system: PRKG1; details: read-out: apparent Kd; compound concentrations:100 nM and 1000 nM (sheet 'Samples'); n = 1
# [40] = system: PRKX; details: read-out: apparent Kd; compound concentrations:100 nM and 1000 nM (sheet 'Samples'); n = 1
# [41] = system: ROCK2; details: read-out: apparent Kd; compound concentrations:100 nM and 1000 nM (sheet 'Samples'); n = 1
# [42] = system: RPS6KA4; details: read-out: apparent Kd; compound concentrations:100 nM and 1000 nM (sheet 'Samples'); n = 1
compound,measurement,setting,value
N#Cc1c(NC(=O)CN2CCOCC2)sc2c1CCCC2.O=C(O)C(=O)O [SB-657836-AAA],potency estimated from few doses,[1]; CATDS: 5.9509771658031299E-2,1680 nM
same,potency estimated from few doses,[2],1700 nM
same,potency estimated from few doses,"[3]; compound concentrations: 100 nM and 1000 nM (sheet 'Samples'), CATDS: 5.77170152352365E-2",1790 nM
same,potency estimated from few doses,[4],2170 nM
same,potency estimated from few doses,[5],1970 nM
same,potency estimated from few doses,[6]; CATDS: 5.9987442985443201E-2,1650 nM
same,potency estimated from few doses,[7],2140 nM
same,potency estimated from few doses,[8],2200 nM
same,potency estimated from few doses,[9],1980 nM
same,potency estimated from few doses,[10]; CATDS: 7.31538140973165E-2,1150 nM
same,potency estimated from few doses,[11],2370 nM
same,potency estimated from few doses,[12],1280 nM
same,potency estimated from few doses,[13]; CATDS: 6.20542756151947E-2,1550 nM
same,potency estimated from few doses,[14],1950 nM
same,potency estimated from few doses,[15],1480 nM
same,potency estimated from few doses,[16],1260 nM
same,potency estimated from few doses,[17],1490 nM
COc1cc(Nc2ncc3c(C)nc(-c4cccc(C(F)(F)F)c4)n3n2)cc(OC)c1OC [GW837331X],potency estimated from few doses,[1]; CATDS: 1,2010 nM
Cn1cncc1-c1ccc2ncnc(Nc3ccc(OCc4ccccc4)cc3)c2c1 [GW320571X],potency estimated from few doses,"[3]; compound concentrations: 100 nM and 1000 nM (sheet 'Samples'), CATDS: 0.134297871058083",1180 nM
same,potency estimated from few doses,[6]; CATDS: 0.111886140460168,1880 nM
same,potency estimated from few doses,[18],545 nM
same,potency estimated from few doses,[10]; CATDS: 0.118156666202673,1610 nM
same,potency estimated from few doses,[13]; CATDS: 0.17840078958021699,676 nM
same,potency estimated from few doses,[19],1420 nM
same,potency estimated from few doses,[20],668 nM
CCn1c(-c2nonc2N)nc2c(C#CC(C)(C)O)ncc(OCCCCN)c21.CCn1c(-c2nonc2N)nc2c(C#CC(C)(C)O)ncc(OCCCCN)c21.O=C(O)C(F)(F)F.O=C(O)C(F)(F)F [GSK507274A],potency estimated from few doses,[3]; compound concentrations:100 nM and 1000 nM (sheet 'Samples'),1440 nM
same,potency estimated from few doses,[21],2200 nM
same,potency estimated from few doses,[22],1800 nM
same,potency estimated from few doses,[23],554 nM
same,potency estimated from few doses,[24],328 nM
same,potency estimated from few doses,[25],488 nM
same,potency estimated from few doses,[26],83.9 nM
same,potency estimated from few doses,[27],1370 nM
same,potency estimated from few doses,[28],440 nM
same,potency estimated from few doses,[29],178 nM
same,potency estimated from few doses,[30],629 nM
same,potency estimated from few doses,[31],30.9 nM
same,potency estimated from few doses,[32],99.3 nM
same,potency estimated from few doses,[33],191 nM
same,potency estimated from few doses,[34],13 nM
same,potency estimated from few doses,[35],787 nM
same,potency estimated from few doses,[36],965 nM
same,potency estimated from few doses,[37],1450 nM
same,potency estimated from few doses,[38],1890 nM
same,potency estimated from few doses,[39],1070 nM
same,potency estimated from few doses,[40],54.1 nM
same,potency estimated from few doses,[41],446 nM
same,potency estimated from few doses,[42],749 nM
